Data reported in PubChem BioAssay (Tox21).
Active and inactive are the calls of the source. Entries that show only a call come without a potency. The call rests on the fitted dose curve; in most records, active means well fitted curve in the direction sought with a large enough effect in the repeat runs; inconclusive means weak or mixed curves; inactive means flat fitted curve, though single readings scatter. Positions of bridges follow the written chain, without caps; N, C: chain ends. Non-standard residues stand in square brackets, D forms with d. Residues, ends and D or L forms follow the SMILES beside them. ξ: configuration not given here. *: point of attachment. d(aThr) = C[C@@H](O)[C@@H](N)C(=O)O; ξThr(3R) = C[C@@H](O)C(N)C(=O)O; X3 = CC[C@@H](C)CCCCC(=O)*; dDab = NCC[C@@H](N)C(=O)O

Assay: qHTS assay to test for compound auto fluorescence at 460 nm (blue) in HEK293 cells (AID 720678)
Conditions: blue autofluorescence 405/460 nm; series mostly up to 46 µM
In short: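 Auto fluorescence in the blue band was quantified as triamterene equivalency. HEK293 cells were seeded at 2,000/well, dosed after a 4-5 hr attachment, and kept overnight at 37C before the 405/460 nm reading.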

Row | Compound | Potency
1 | CSc1nc2cc(Oc3cccc(Cl)c3Cl)c(Cl)cc2[nH]1 | inactive
2 | Cc1ccc(S(=O)(=O)NC(=O)N[C@@H](C)Cc2ccccc2)cc1 | inactive
3 | CC[C@@H](C)CCCCC(=O)N[C@H](CCN)C(=O)N[C@@H](C(=O)N[C@H](CCN)C(=O)N[C@@H]1CCNC(=O)C([C@@H](C)O)NC(=O)[C@@H](CCN)NC(=O)[C@@H](CCN)NC(=O)[C@@H](CC(C)C)NC(=O)[C@@H](Cc2ccccc2)NC(=O)[C@@H](CCN)NC1=O)[C@@H](C)O (stereo partly drawn) (X3-[dDab][d(aThr)][dDab][dDab][dDab][dF][dL][dDab][dDab][ξThr(3R)]; lactam 4-C) | inactive
4 | COC(=O)C1=C(C)NC(C)=C(C(=O)O[C@H]2CCN(Cc3ccccc3)C2)[C@H]1c1cccc([N+](=O)[O-])c1 | inactive
5 | CCCCCCCCCCCCCCCCOCCOCCOCCOCCOCCOCCOCCOCCOCCOCCOCCOCCOCCOCCOCCOCCOCCOCCOCCOCCO | inactive
6 | CCC(=O)O[C@@H]1CC(=O)O[C@H](C)C/C=C/C=C/[C@H](O)[C@H](C)C[C@H](CC=O)[C@H](O[C@@H]2O[C@H](C)[C@@H](O[C@H]3C[C@@](C)(O)[C@@H](OC(=O)CC)[C@H](C)O3)[C@H](N(C)C)[C@H]2O)[C@H]1OC | inactive
7 | O=C(Nc1ccc(/C=C/c2ccc(NC(=O)c3cc(S(=O)(=O)O)c4cccnc4c3O)cc2S(=O)(=O)O)c(S(=O)(=O)O)c1)c1cc(S(=O)(=O)O)c2cccnc2c1O | inactive
8 | C[C@]12C=CC(=O)N[C@@H]1CC[C@@H]1[C@@H]2CC[C@]2(C)[C@@H](C(=O)Nc3cc(C(F)(F)F)ccc3C(F)(F)F)CC[C@@H]12 | inactive
9 | O=C(O)CN(CC(=O)O)CC1=CC2C(=CC1=O)Oc1cc(O)c(CN(CC(=O)O)CC(=O)O)cc1C21OC(=O)c2ccccc21 (centres undefined) | inactive
10 | NC(N)=NCC1COc2ccccc2O1 (centres undefined) | inactive
11 | CC[C@]1(O)CC2CN(CCc3c([nH]c4ccccc34)[C@@](C(=O)OC)(c3cc4c(cc3OC)N(C)[C@H]3[C@@](O)(C(N)=O)[C@H](O)[C@]5(CC)C=CCN6CC[C@]43[C@@H]65)C2)C1 (some centres undefined) | inactive
12 | NC(=O)C[C@@H](N)C(=O)O | inactive
13 | CN=C(NC)NCc1ccccc1 | inactive
14 | CC(C)NCC(O)COc1ccccc1-n1cccc1 (centres undefined) | inactive
15 | CN(CCO)CC(O)Cn1cnc2c1c(=O)n(C)c(=O)n2C (centres undefined) (tested in a mixture with another compound) | inactive
16 | COc1ccccc1N1CCN(CCCC(=O)c2ccc(F)cc2)CC1 | inactive
17 | CN[C@@H]1[C@@H](O)[C@@H](O[C@@H]2[C@@H](O)[C@H](OC3OC(CN)=CCC3N)[C@@H](N)C[C@H]2N)OC[C@]1(C)O (some centres undefined) | inactive
18 | c1ccc2cc(C3=NCCN3)ccc2c1 | inactive
19 | O=C(OC[C@H]1O[C@](O)(COC(=O)c2cccnc2)[C@@H](OC(=O)c2cccnc2)[C@@H]1OC(=O)c1cccnc1)c1cccnc1 | inactive
20 | CCC(=O)OCC(=O)[C@@]1(OC(=O)CC)[C@@H](C)C[C@H]2[C@@H]3CCC4=CC(=O)C=C[C@]4(C)[C@@]3(F)[C@@H](O)C[C@@]21C | inactive

Row | Compound | Potency
21 | Cc1cc(O)c2c(c1)O[C@@]1(C)CC[C@H]3C(C)(C)CCCC34CO[C@@H]2[C@H]41 (some centres undefined) | inactive
22 | C#C[C@]1(O)CC[C@H]2[C@@H]3CCC4=C(CCC(=O)C4)[C@H]3CC[C@@]21C | inactive
23 | OCC(S)CS (centres undefined) | inactive
24 | CCCCCc1ccc(C)cc1O | inactive
25 | NCCC(=O)[N-][C@@H](Cc1cnc[nH]1)C(=O)O.[Zn] | inactive
26 | O=C(O)c1cc(N=Nc2ccc(O)c(C(=O)O)c2)ccc1O | inactive
27 | O=C(O)c1c(Cl)c(Cl)c(Cl)c(Cl)c1-c1c2cc(I)c(=O)c(I)c-2oc2c(I)c(O)c(I)cc12 | inactive
28 | CCC[C@@H]1C[C@@H](C(=O)N[C@@H]([C@H]2O[C@H](SC)[C@H](O)[C@@H](O)[C@H]2O)[C@H](C)Cl)N(C)C1 | inactive
29 | CC(C)N=c1cc2n(-c3ccc(Cl)cc3)c3ccccc3nc-2cc1Nc1ccc(Cl)cc1 | inactive
30 | C[C@@H]1CCC2[C@@H](C)[C@@H](O)O[C@@H]3O[C@@]4(C)CC[C@@H]1[C@@]23OO4 (some centres undefined) | inactive
31 | CC(=O)N[C@@H](C=O)[C@@H](O)[C@H](O)[C@H](O)CO | inactive
32 | CCOC(=O)C1=C(COCCN)NC(C)=C(C(=O)OC)C1c1ccccc1Cl (centres undefined) | inactive
33 | CCOC(=O)[C@@H](N)CS | inactive
34 | CC[C@@H]1/C=C(\C)C[C@H](C)C[C@H](OC)[C@H]2O[C@@](O)(C(=O)C(=O)N3CCCC[C@H]3C(=O)O[C@H](/C(C)=C/[C@@H]3CC[C@@H](Cl)[C@H](OC)C3)[C@H](C)[C@@H](O)CC1=O)[C@H](C)C[C@@H]2OC | inactive
35 | CCCCCCCCCCCCCCCC(=O)O[C@@H]1CC(C)=C(/C=C/C(C)=C/C=C/C(C)=C/C=C/C=C(C)/C=C/C=C(C)/C=C/C2=C(C)C[C@@H](OC(=O)CCCCCCCCCCCCCCC)CC2(C)C)C(C)(C)C1 | inactive
36 | CCCCCCC(=O)O[C@H]1CC[C@H]2[C@@H]3CCc4cc(O)ccc4[C@H]3CC[C@]12C | inactive
37 | CN=C1C=CC(=C(c2ccc(N(C)C)cc2)c2ccc(N(C)C)cc2)C=C1 | inactive
38 | CCCC1([C@H](O)C/C=C/[C@H]2[C@H](O)CC(=O)[C@@H]2CCCCCCC(=O)OC)CCC1 | inactive
39 | C=C1C(=C/C=C2\CCC[C@]3(C)[C@@H]([C@H](C)/C=C/[C@H](C)C(C)C)CC[C@@H]23)C[C@@H](O)C[C@@H]1O | inactive
